According to PubChem BioAssay (EPA / NIEHS):
Records with an inconclusive call do not appear. Active and inactive are the calls of the source. Rule for the calls: active = hit-call score of the fitted dose curve at least 0.9, where 1 is the maximum; inconclusive = response in the unintended direction; inactive = score below 0.9.

Columns and labels:
[1] = TOX21_p53_BLA_p2_viability: Viability Assessment in the Tox21 HCT-116 p53 Agonism Beta-lactamase Assay, Phase 2 (AID 2283591);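 note: compound exposure lasted 16 h at 37 °C; actives lower the ATP signal meaning cytotoxicity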
Outline: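 HCT-116 p53-bla cells (4000/well) rested 5 h at 37C, then received compounds in DMSO (217-fold dilution) for 16 h at 37C, 5% CO2. After the CCF4 read, CellTiter-Glo was added; ATP luminescence was read after 30 min at room temperature.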

[2] = TOX21_p53_BLA_p3_viability: Viability Assessment in the Tox21 HCT-116 p53 Agonism Beta-lactamase Assay, Phase 3 (AID 2283593);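 note: cells exposed to compound for 16 h before reading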
Outline: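 HCT-116 cells (4000/well) rested 5 h at 37C, then got DMSO compounds by pin tool (217-fold dilution) for 16 h at 37C, 5% CO2. After the bla read, CellTiter-Glo was added and luminescence read at 30 min, room temperature.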

[3] = molecular target: Cellular tumor antigen p53 (Homo sapiens) (UniProt P04637); assay: TOX21_p53_BLA_p3_ratio: Tox21 HCT-116 p53 Agonism Beta-lactamase Assay, Ratio, Phase 3 (AID 2283596)
Outline: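 HCT116 p53-bla cells (4000/well) given compound in DMSO (217-fold dilution) after 5 h, incubated 16 h at 37C. CCF4-AM substrate 2 h at room temperature; 460/530 nm emission ratio, gain fitted against DMSO.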

[4] = TOX21_p53_BLA_p4_viability: Viability Assessment in the Tox21 HCT-116 p53 Agonism Beta-lactamase Assay, Phase 4 (AID 2283597);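 note: hits lower the luminescence signal meaning cytotoxicity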
Outline: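 Luminescent ATP readout (CellTiter-Glo, 30 min, room temperature) in the same wells as the p53 bla ratio. HCT116 cells were treated for 16 h at 37C with DMSO-dissolved compounds.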

[5] = molecular target: Cellular tumor antigen p53 (Homo sapiens) (UniProt P04637); assay: TOX21_p53_BLA_p5_ratio: Tox21 HCT-116 p53 Agonism Beta-lactamase Assay, Ratio, Phase 5 (AID 2283599)
Outline: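 HCT-116 cells carrying a p53-inducible beta-lactamase reporter were seeded at 4000 cells/well and dosed after 5 h with compound in DMSO (217-fold dilution). After 16 h at 37C, CCF4-AM substrate was added for 2 h, and the 460/530 nm emission ratio was scored as gain-of-signal versus DMSO.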

[6] = TOX21_p53_BLA_p5_viability: Viability Assessment in the Tox21 HCT-116 p53 Agonism Beta-lactamase Assay, Phase 5 (AID 2283600)
Outline: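 Seeded cells (4000/well) settle 5 h before compound addition. Plates then incubate 16 h at 37C, receive FRET substrate for 2 h, and finally CellTiter-Glo, with luminescence measured after a 30 min room-temperature incubation.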

[7] = molecular target: Cellular tumor antigen p53 (Homo sapiens) (UniProt P04637); assay: TOX21_p53_BLA_p4_ratio: Tox21 HCT-116 p53 Agonism Beta-lactamase Assay, Ratio, Phase 4 (AID 2283601)
Outline: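 HCT116 cells carrying an inducible beta-lactamase reporter were plated at 4000 cells/well, rested 5 h, then exposed to compounds in DMSO (217-fold dilution) for 16 h at 37C. CCF4-AM substrate was loaded 2 h at room temperature; 460/530 nm emission ratio scored gain-of-signal versus DMSO.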

Measured: outcome

Cellular tumor antigen p53 (Homo sapiens), sequence (P04637 whole entry, looked up): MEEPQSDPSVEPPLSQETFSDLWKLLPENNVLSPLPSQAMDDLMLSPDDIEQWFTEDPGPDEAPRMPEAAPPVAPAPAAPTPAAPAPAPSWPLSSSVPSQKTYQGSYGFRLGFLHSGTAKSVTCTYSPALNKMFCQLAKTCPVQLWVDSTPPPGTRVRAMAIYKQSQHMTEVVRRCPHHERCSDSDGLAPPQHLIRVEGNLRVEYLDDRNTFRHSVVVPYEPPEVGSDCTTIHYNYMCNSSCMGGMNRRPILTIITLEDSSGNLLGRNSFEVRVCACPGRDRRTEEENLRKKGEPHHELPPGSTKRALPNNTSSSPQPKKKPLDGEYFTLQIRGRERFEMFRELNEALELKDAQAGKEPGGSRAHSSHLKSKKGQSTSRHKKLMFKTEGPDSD

CC(C)C[C@H]1C(=O)N2CCC[C@H]2[C@]2(O)O[C@](NC(=O)[C@@H]3C[C@@H]4c5cccc6[nH]cc(c56)C[C@H]4N(C)C3)(C(C)C)C(=O)N12
inactive: [1] | [2] | [3] | [4] | [5] | [6] | [7]
